Test [1] deals with CCAAT/enhancer-binding protein beta (Homo sapiens) (UniProt P17676). In words: ATG_C_EBP_CIS: Attagene CIS-FACTORIAL HepG2 Assay for human CCAAT/Enhancer Binding Protein (C/EBP) beta (AID 2282927). Conditions: HepG2 Attagene cis-factorial transcription factor reporter; actives raise or lower the signal. The procedure, abridged: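 Transiently transfected HepG2 (MRTU library, endogenous TF-driven promoters); 24 h dosing; total RNA → oligo(dT) RT → PCR → 6-FAM primer extension → HpaI digest → CE; fit bidirectionally vs DMSO.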

Test [2] in a line: ATG_CMV_CIS: Attagene CIS-FACTORIAL HepG2 Assay for human CMV (Internal Marker) (AID 2282928).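 Further: endpoint acts as a background internal control marker rather than a target.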 Conditions: HepG2 CMV promoter reporter, transcription factor profiling; actives raise or lower the signal. The procedure, abridged: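 After transient transfection of HepG2 with reporter transcription units driven by cis-regulatory promoters, cells receive test chemical for 24 h. Labeled reporter amplicons, digested with HpaI, are sized and quantified by capillary electrophoresis against DMSO.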

Test [3] is described as follows: ATG_DR4_LXR_CIS: Attagene CIS-FACTORIAL HepG2 Assay for human Liver X Receptor (LXR), DR4 submotif (AID 2282929). The note with it: HepG2 Attagene DR4 cis-reporter, mRNA transcription; actives raise or lower the signal. The procedure, abridged:
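Cells were transfected with multiple reporter transcription units, exposed to chemicals for 24 hours, then lysed for RNA. Reporter mRNA induction was measured by RT-PCR with capillary electrophoresis detection and fitted in both directions relative to DMSO.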

Test [4] addresses Aryl hydrocarbon receptor (Homo sapiens) (UniProt P35869). In words: ATG_Ahr_CIS: Attagene CIS-FACTORIAL HepG2 Assay for human Aryl Hydrocarbon Receptor (Ahr) (AID 2282930). The note with it: HepG2 AhR cis-factorial reporter transcription; actives raise or lower the signal. The procedure, abridged:
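Read-out: reporter mRNA quantified by RT-PCR with fluorescent primer extension and capillary electrophoresis. Human HepG2 liver cells carried transfected cis-promoter reporter units and were exposed to chemical for 24 h; gain or loss fitted relative to DMSO.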

Test [5] can be described thus: ATG_AP_1_CIS: Attagene CIS-FACTORIAL HepG2 Assay for human Activator Protein 1 (AP-1) (AID 2282931). Conditions: HepG2 Attagene cis-factorial AP-1 reporter mRNA; actives raise or lower the signal. The procedure, abridged:
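Endogenous transcription-factor activity in human HepG2 liver cells is read through a cis-promoter reporter transcript, sampled 24 h after dosing. Detection uses RT-PCR with capillary electrophoresis; values come from bidirectional fitting relative to DMSO.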

The nature of test [6]: ATG_BRE_CIS: Attagene CIS-FACTORIAL HepG2 Assay for human Bone Morphogenetic Protein (BMP) Response Element (BRE) (AID 2282933). Conditions: HepG2 BMP response element reporter, Attagene transcription factor profiling; actives raise or lower the signal. Summed up:
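HepG2 cells transiently transfected with CIS reporter units (endogenous TF activity, BMP response element), dosed 24 h. Reporter mRNA quantified by RT-PCR, fluorescent labelling and capillary electrophoresis; bidirectional fit vs DMSO baseline.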

Test [7] deals with Retinoic acid receptor alpha (Homo sapiens) (UniProt P10276). As to the kind of experiment: ATG_DR5_RAR_CIS: Attagene CIS-FACTORIAL HepG2 Assay for human Retinoic Acid Receptor Alpha (RARE), DR5 submotif (AID 2282934). The note with it: HepG2 Attagene cis-factorial RARE DR5 reporter, mRNA; actives raise or lower the signal. Summed up: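 Read-out: DR5-driven reporter transcript measured by RT-PCR, 6-FAM primer extension, HpaI digest and capillary electrophoresis. Human HepG2 liver cells carry transiently transfected cis-element reporter constructs; dosing lasts 24 h. Gain or loss of signal fitted against DMSO baseline.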

The target in test [8] is Transcription factor E2F1 (Homo sapiens) (UniProt Q01094). As to the kind of experiment: ATG_E2F_CIS: Attagene CIS-FACTORIAL HepG2 Assay for human E2F Transcription Factor 1 (AID 2282935). Conditions: HepG2 Attagene cis-reporter, E2F reporter RNA transcripts; actives raise or lower the signal. Summed up:
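Endogenous E2F1 activity read through cis-promoter reporter units transfected into HepG2. After 24 h compound treatment, reporter mRNA measured by RT-PCR, HpaI digestion and capillary electrophoresis. Bidirectional fit versus DMSO.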

Test [9] can be described thus: ATG_M_61_CIS: Attagene CIS-FACTORIAL HepG2 Assay for M61 Transcription Factor (Internal Marker) (AID 2282937). The note with it: HepG2 Attagene CIS-FACTORIAL M61 internal marker reporter; actives raise or lower the signal. The procedure, abridged:
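Cells were transfected with reporter units under cis-regulatory promoters, treated with chemicals for 24 h, then lysed for RNA. Reporter transcripts were quantified by RT-PCR and capillary electrophoresis, and activity was fitted bidirectionally against DMSO.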

A short description of test [10]: ATG_EGR_CIS: Attagene CIS-FACTORIAL HepG2 Assay for human Early Growth Response 1 (EGR1) (AID 2282938). The note with it: HepG2 Attagene CIS-FACTORIAL EGR reporter mRNA; actives raise or lower the signal. The procedure, abridged: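 Endogenous TF activity in HepG2 liver cells was gauged through cis-promoter reporter constructs transiently transfected. After 24 h dosing, reporter mRNA was quantified by RT-PCR and capillary electrophoresis, and curves fitted in both directions versus DMSO.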

Test [11] is described as follows: ATG_M_19_CIS: Attagene CIS-FACTORIAL HepG2 Assay for M19 Transcription Factor (Internal Marker) (AID 2282939). The note with it: HepG2 Attagene CIS-FACTORIAL M19 internal marker reporter; actives raise or lower the signal. Summed up: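 HepG2 cells transiently transfected with cis-regulated multiplexed reporter units, dosed 24 h. Reporter mRNA quantified by RT-PCR and capillary electrophoresis; internal background marker fitted bidirectionally versus DMSO.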

Test [12] has as its target Hepatocyte nuclear factor 3-beta (Homo sapiens) (UniProt Q9Y261). As to the kind of experiment: ATG_FoxA2_CIS: Attagene CIS-FACTORIAL HepG2 Assay for human Forkhead box A2 (FOXA2) (AID 2282942). The note with it: HepG2 cis-reporter transcription factor activity, 24 h; actives raise or lower the signal. Summed up: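 Endogenous transcription factor activity was read in HepG2 cells carrying transiently transfected cis-promoter reporter units. After 24 h dosing, reporter mRNA was quantified by RT-PCR and capillary electrophoresis, and values fitted bidirectionally versus DMSO.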

The nature of test [13]: ATG_FoxO_CIS: Attagene CIS-FACTORIAL HepG2 Assay for human Forkhead box O (FoxO) (AID 2282943). Conditions: HepG2 Attagene cis-reporter, FoxO element, mRNA; actives raise or lower the signal. The procedure, abridged: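 Read-out: fluorescence of 6-FAM-labelled reporter cDNA fragments resolved by capillary electrophoresis. Transiently transfected HepG2 cells were dosed for 24 h; activity fitted in both directions relative to DMSO controls.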

Test [14] can be described thus: ATG_GLI_CIS: Attagene CIS-FACTORIAL HepG2 Assay for human Zinc Finger Protein GLI1 (AID 2282945). Conditions: HepG2, Attagene cis-factorial reporter mRNA, GLI element; actives raise or lower the signal. The procedure, abridged:
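Transiently transfected HepG2 cells report endogenous transcription factor activity via cis-element-driven reporter units. After 24 h compound exposure, reporter mRNA was measured by RT-PCR with capillary electrophoresis; bidirectional fitting against DMSO baseline.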

Test [15] addresses Bile acid receptor (Homo sapiens) (UniProt Q96RI1). In words: ATG_IR1_CIS: Attagene CIS-FACTORIAL HepG2 Assay for human Nuclear Receptor Subfamily 1 Group H Member 4 (NR1H4), IR1 submotif (AID 2282946). Conditions: IR1 reporter transcription, actives raise or lower the signal. Summed up:
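HepG2 cells transiently transfected with multiple cis-promoter-driven reporter units to measure endogenous transcription factor activity; 24 h exposure. Reporter mRNA read by RT-PCR, FAM labelling, HpaI digestion and capillary electrophoresis. Bidirectional fit versus DMSO.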

Test [16] can be described thus: ATG_AP_2_CIS: Attagene CIS-FACTORIAL HepG2 Assay for human Activator Protein 2 (AP-2) (AID 2282932). Conditions: HepG2 AP-2 cis-reporter, Attagene transcription factor profiling; actives raise or lower the signal. Summed up:
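HepG2 cells transiently transfected with cis-element reporter units and exposed for 24 h. Reporter mRNA measured by RT-PCR, FAM labelling, HpaI digestion and capillary electrophoresis. Changes in either direction fitted relative to DMSO.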

The nature of test [17]: ATG_E_Box_CIS: Attagene CIS-FACTORIAL HepG2 Assay for human Enhancer Box (E-box) (AID 2282936). The note with it: HepG2 E-box cis-reporter transcription, actives raise or lower the signal. The procedure, abridged:
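HepG2 cells transiently transfected with multiplexed cis-element reporter units, dosed 24 h; reporter mRNA quantified by RT-PCR, 6-FAM labelling, HpaI digestion and capillary electrophoresis. E-box (USF1) signal fitted bidirectionally vs DMSO.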

Test [18] in a line: ATG_Ets_CIS: Attagene CIS-FACTORIAL HepG2 Assay for human Erythroblast Transformation Specific (ETS) (AID 2282941). The note with it: HepG2 ETS cis-reporter transcription, actives raise or lower the signal. The procedure, abridged: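 Human HepG2 hepatoma cells were transiently transfected with promoter-driven reporter constructs and treated for 24 hours. Reporter transcripts were quantified by RT-PCR with fluorescent primer extension; bidirectional curve fitting used DMSO as reference.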

Test [19] in a line: ATG_GATA_CIS: Attagene CIS-FACTORIAL HepG2 Assay for human GATA Binding Protein (AID 2282944). Conditions: HepG2 GATA cis-element reporter, Attagene multiplex mRNA; actives raise or lower the signal. The procedure, abridged:
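HepG2 cells transiently transfected with multiplexed cis-element reporter units measure endogenous GATA activity; after 24 h compound exposure, reporter mRNA quantified by RT-PCR and capillary electrophoresis. Changes fitted in both directions vs DMSO.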

Activity calls are given as the source filed them. How the source made its calls: active means hit-call score of the fitted dose curve at least 0.9, where 1 is the maximum; inactive means score below 0.9.

Sequence of CCAAT/enhancer-binding protein beta (Homo sapiens) (P17676 whole entry, looked up): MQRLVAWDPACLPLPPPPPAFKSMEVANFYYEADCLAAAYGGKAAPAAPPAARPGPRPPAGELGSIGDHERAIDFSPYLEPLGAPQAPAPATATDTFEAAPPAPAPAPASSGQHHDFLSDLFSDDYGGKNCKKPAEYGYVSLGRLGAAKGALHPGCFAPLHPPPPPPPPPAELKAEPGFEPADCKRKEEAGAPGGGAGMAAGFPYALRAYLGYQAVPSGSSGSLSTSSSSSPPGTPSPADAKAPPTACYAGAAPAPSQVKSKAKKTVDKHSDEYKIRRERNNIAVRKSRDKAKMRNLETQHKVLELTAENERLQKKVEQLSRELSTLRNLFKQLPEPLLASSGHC
Sequence of Transcription factor E2F1 (Homo sapiens) (Q01094 whole entry, looked up): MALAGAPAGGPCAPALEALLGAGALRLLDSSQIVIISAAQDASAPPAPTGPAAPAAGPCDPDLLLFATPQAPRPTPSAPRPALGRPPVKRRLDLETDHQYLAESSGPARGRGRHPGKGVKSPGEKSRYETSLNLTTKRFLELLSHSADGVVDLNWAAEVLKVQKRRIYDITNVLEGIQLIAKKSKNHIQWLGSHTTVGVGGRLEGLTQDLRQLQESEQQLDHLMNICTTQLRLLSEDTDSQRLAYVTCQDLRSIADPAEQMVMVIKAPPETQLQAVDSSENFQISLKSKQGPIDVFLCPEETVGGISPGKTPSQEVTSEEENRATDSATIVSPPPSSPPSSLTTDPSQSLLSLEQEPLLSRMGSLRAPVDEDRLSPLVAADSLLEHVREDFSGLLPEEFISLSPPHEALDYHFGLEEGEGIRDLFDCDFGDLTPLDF
Sequence of Aryl hydrocarbon receptor (Homo sapiens) (P35869 whole entry, looked up): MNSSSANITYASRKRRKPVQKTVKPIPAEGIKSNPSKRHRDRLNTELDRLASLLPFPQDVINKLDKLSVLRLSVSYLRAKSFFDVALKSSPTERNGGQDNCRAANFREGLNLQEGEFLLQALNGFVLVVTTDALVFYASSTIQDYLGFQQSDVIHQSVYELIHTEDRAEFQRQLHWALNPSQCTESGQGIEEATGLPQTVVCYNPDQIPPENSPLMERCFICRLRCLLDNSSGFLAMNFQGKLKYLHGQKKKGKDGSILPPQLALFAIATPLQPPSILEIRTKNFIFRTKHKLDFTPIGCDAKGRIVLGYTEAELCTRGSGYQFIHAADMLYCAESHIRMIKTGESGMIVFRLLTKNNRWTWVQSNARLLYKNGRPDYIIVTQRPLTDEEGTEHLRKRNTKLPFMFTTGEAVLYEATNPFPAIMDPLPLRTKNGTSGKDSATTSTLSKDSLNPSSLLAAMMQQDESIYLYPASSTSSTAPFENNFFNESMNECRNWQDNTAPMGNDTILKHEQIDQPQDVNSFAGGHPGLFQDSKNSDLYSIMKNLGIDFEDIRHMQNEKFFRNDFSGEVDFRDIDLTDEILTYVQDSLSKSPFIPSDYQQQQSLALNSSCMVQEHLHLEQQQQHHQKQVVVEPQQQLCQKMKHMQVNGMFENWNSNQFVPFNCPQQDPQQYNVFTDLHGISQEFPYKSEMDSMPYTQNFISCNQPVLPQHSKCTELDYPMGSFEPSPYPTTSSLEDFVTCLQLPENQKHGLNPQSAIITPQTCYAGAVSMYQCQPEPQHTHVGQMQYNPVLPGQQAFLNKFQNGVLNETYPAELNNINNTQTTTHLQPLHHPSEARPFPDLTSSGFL
Sequence of Hepatocyte nuclear factor 3-beta (Homo sapiens) (Q9Y261 whole entry, looked up): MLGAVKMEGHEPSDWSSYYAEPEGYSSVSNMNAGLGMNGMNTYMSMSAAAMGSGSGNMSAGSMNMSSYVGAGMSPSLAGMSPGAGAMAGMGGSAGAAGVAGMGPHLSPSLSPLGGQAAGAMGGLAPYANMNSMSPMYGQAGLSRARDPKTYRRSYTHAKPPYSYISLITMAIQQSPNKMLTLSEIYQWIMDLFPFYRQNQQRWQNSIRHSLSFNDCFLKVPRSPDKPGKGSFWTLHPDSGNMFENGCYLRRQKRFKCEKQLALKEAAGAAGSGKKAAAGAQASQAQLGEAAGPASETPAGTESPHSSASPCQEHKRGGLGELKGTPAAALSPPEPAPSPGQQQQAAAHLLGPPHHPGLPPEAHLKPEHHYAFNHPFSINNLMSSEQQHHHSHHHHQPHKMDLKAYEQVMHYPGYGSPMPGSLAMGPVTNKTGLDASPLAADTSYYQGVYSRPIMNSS
Sequence of Retinoic acid receptor alpha (Homo sapiens) (P10276 whole entry, looked up): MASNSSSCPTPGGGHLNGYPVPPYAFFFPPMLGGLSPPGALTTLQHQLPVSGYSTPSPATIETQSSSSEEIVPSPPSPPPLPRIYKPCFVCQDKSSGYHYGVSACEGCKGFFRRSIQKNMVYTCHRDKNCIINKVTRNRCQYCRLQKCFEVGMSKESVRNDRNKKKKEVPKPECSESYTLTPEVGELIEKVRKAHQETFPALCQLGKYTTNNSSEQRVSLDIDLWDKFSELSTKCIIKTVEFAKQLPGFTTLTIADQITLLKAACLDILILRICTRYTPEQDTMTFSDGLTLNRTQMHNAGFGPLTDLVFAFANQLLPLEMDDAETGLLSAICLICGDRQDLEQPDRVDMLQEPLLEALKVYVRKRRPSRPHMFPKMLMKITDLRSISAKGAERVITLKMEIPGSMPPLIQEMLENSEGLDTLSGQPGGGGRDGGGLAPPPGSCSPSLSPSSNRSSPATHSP
Sequence of Bile acid receptor (Homo sapiens) (Q96RI1 whole entry, looked up): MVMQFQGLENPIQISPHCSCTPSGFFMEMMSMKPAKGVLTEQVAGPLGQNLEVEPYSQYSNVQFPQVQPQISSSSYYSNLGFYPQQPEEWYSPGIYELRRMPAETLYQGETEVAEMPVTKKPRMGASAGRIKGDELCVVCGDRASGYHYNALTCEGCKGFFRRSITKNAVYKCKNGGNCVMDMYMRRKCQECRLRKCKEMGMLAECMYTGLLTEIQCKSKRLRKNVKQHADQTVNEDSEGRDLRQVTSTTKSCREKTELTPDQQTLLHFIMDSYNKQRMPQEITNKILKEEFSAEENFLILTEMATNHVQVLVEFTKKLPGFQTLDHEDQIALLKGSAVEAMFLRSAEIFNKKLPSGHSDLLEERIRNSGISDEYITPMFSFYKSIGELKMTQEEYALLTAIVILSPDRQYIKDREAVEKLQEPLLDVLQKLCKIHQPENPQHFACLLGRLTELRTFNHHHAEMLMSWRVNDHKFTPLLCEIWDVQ

In the case of `CCCCC(CC)C(=O)OC(C)C` (stereo unspecified), the result in test [1], in [2], in test [3], in test [4], in test [5] and in test [6] was inactive. The outcome in [7], in test [8], in test [9], in test [10], in test [11] and in test [12] was inactive. The compound was classed as inactive in test [13], in test [14] and in test [15].
Turning to `CC(=O)CC(=O)Nc1ccc(C)cc1C`, the outcome in [1], in [2], in test [3], in [4], in [5] and in test [16] was inactive. Also, the result in test [6], in test [7], in test [8], in [17], in test [9] and in test [10] was inactive. The outcome in [11], in [18], in test [12], in test [13], in test [19] and in [15] was inactive.
As to `C[C@H]1O[C@@H](O[C@H]2[C@@H](O)C[C@H](O[C@H]3[C@@H](O)C[C@H](O[C@H]4CC[C@@]5(C)[C@H](CC[C@@H]6[C@@H]5C[C@@H](O)[C@]5(C)[C@@H](C7=CC(=O)OC7)CC[C@]65O)C4)O[C@@H]3C)O[C@@H]2C)C[C@H](O)[C@@H]1O`, the AC50 in [1] was 59.3 nM (active); in test [2] it was 2560 nM (active); in [3], 110 nM (active); in test [16], 85.7 nM (active); in test [10], 163 nM (active); in test [13], 202 nM (active). The AC50 was 335 nM (active) in [19] and 253 nM (active) in test [15]. In addition, the compound was classed as inactive in test [4], in [5], in [6], in test [7], in [8] and in [17]. Further, the call in [9], in test [11], in [12] and in test [14] was inactive.
`CCCCCC(C)=O`: the result in [1], in [2], in test [4], in [5], in test [16] and in [6] was inactive. Also, the result in [7], in test [8], in test [17], in test [9], in test [10] and in test [18] was inactive. For the same compound, the result in test [13], in test [19] and in test [14] was inactive.

For the origin of these results see PubChem BioAssay (EPA / NIEHS).
